Assay results: PubChem BioAssay (Tox21)
Inconclusive results are not listed. Calls of active or inactive are those of the source. Unless noted, the call rests on the fitted dose curve.

Columns and labels:
[1] = Nuclear factor erythroid 2-related factor 2/antioxidant responsive element (Nrf2/ARE) small molecule agonists: qHTS cell viability counter screen in human keratinocytes (AID 1919968; active means well fitted curve in the direction sought with a large enough effect in the repeat runs; an effect the other way counts as inactive or inconclusive; further: nearly all actives have a fitted effect of over 55% in size; further: potency means the concentration at half of the fitted maximal effect)
Procedure, shortened: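 KeratinoSens cells (HaCaT keratinocytes stably carrying an ARE-luciferase reporter) were seeded at 1,500 cells/well and rested 5 h at 37 C/5% CO2. They were then exposed to compounds in DMSO for 23 h. Viability was read by CellTiter-Fluor fluorescence after 1 h.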

[2] = Nuclear factor erythroid 2-related factor 2/antioxidant responsive element (Nrf2/ARE) small molecule agonists: luciferase reporter gene qHTS assay in human keratinocytes (AID 1919969); further: nearly all actives have a fitted effect of over 35% in size
[3] = target: Gonadotropin-releasing hormone receptor (Homo sapiens) (UniProt P30968); experiment: Human gonadotropin-releasing hormone receptor (GnRHR) small molecule agonists, calcium flux assay in GnRHR-HEK293 cells (AID 1920063); further: nearly all actives have a fitted effect of over 35% in size
Procedure, shortened: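 HEK293 cells stably expressing human GnRHR were plated 18 h at 37 °C, loaded with calcium dye 1 h at 37 °C, then given compound in agonist mode; fluorescence (Ex/Em 480/540) read kinetically for 3 min at 1 s intervals.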

[4] = target: KiSS-1 receptor (Homo sapiens) (UniProt Q969F8); experiment: Human kisspeptin (KISS1R) small molecule agonists, calcium flux assay in KISS1R-HEK293 cells (AID 1920064; active means well fitted curve in the direction sought with a large enough effect in the repeat runs; an effect the other way counts as inactive or inconclusive)
Procedure, shortened: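 HEK293 cells stably expressing human KISS1R were plated 18 h at 37 °C, loaded with calcium dye for 1 h at 37 °C, then given compound by pin tool. Fluorescence (Ex/Em 480/540) was read kinetically for 3 min.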

[5] = G protein-coupled receptor (GPCR) small molecule agonists, calcium flux assay: HEK293 wild type cell line counter screen (AID 1920065)
Procedure, shortened: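 Cells were plated and cultured 18 h at 37 C/5% CO2, then loaded with calcium dye for 1 h at 37 C. Compounds in DMSO were pin-transferred in agonist mode, and fluorescence (Ex/Em 480/540) was read kinetically for 3 min at 1 s intervals.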

[6] = p53 small molecule agonists, cell-based qHTS assay with rat liver microsomes (AID 1963578)
Procedure, shortened: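 Quantitative HTS of the Tox21 10K library: p53RE-bla cells, rat liver microsomes plus NADPH at 0.5 mg/mL final each, 16 h at 37 C, beta-lactamase fluorescence detection.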

[7] = p53 small molecule agonists, cell-based qHTS assay with human liver microsomes: qHTS cell viability counter screen (AID 1963579); further: nearly all actives have a fitted effect of over 45% in size
Procedure, shortened: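 Viability of p53RE-bla cells is measured as CellTiter-Glo luminescence following a 16 h, 37 C incubation with compound, liver microsomes from human donors and NADPH.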

[8] = p53 small molecule agonists, cell-based qHTS assay with rat liver microsomes: qHTS cell viability counter screen (AID 1963580); further: nearly all actives have a fitted effect of over 45% in size; further: potency means the concentration at half of the fitted maximal effect
Procedure, shortened: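 p53RE-bla HCT-116 cells (4,000/well) rested 5 h at 37 C, then given Tox21 compounds in DMSO with rat liver microsomes (0.5 mg/mL final) plus NADPH (0.5 mg/mL final) for 16 h at 37 C. Viability read by CellTiter-Glo luminescence after 30 min at room temperature.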

[9] = p53 small molecule agonists, cell-based qHTS assay: qHTS cell viability counter screen (AID 1963581); further: nearly all actives have a fitted effect of over 45% in size
Procedure, shortened: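 p53RE-bla HCT-116 cells were exposed to compounds for 16 h at 37 C; after the beta-lactamase FRET read in the same wells, CellTiter-Glo was added and luminescence (intracellular ATP) read after 30 min at room temperature.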

[10] = p53 small molecule agonists, cell-based qHTS assay (AID 1963582; active means well fitted activation curve with a large enough effect in the signal ratio in the repeat runs, not every such curve was filed as active; the % refers to the signal ratio)
Procedure, shortened: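 p53RE-bla beta-lactamase reporter cells rested 5 h at 37 C/5% CO2, then received compounds in DMSO by pin transfer and were incubated 16 h at 37 C. LiveBLAzer B/G FRET substrate was loaded for 2 h at room temperature before fluorescence reading.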

[11] = target: 5-hydroxytryptamine receptor 2A (Homo sapiens) (UniProt P28223); experiment: 5-hydroxytryptamine receptor 2A (HTR2A) small molecule antagonists, cell-based qHTS assay (AID 1963586); further: nearly all actives have a fitted effect of over 45% in size
Procedure, shortened: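 Antagonist-mode intracellular calcium assay: DOI (4 nM) added after 5 min compound pre-incubation at room temperature to dye-loaded HTR2A-CHO cells. Fluorescence followed for 3 min, sampled every second.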

[12] = target: Muscarinic acetylcholine receptor M1 (Homo sapiens) (UniProt P11229); experiment: Cholinergic receptor muscarinic 1 (CHRM1) small molecule antagonists, cell-based qHTS assay (AID 1963588); further: nearly all actives have a fitted effect of over 40% in size; further: potency means the concentration at half of the fitted maximal effect
Procedure, shortened: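 CHRM1-CHO calcium-flux assay, antagonist mode. Cells were seeded 18 h, dye-loaded 1 h at 37 C and given compound for 5 min at RT, then acetylcholine was added at 50nM. FDSS fluorescence was read 3 min; 15 concentrations, three runs.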

[13] = target: Muscarinic acetylcholine receptor M1 (Homo sapiens) (UniProt P11229); experiment: Cholinergic receptor muscarinic 1 (CHRM1) small molecule agonists, cell-based qHTS assay (AID 1963589); further: nearly all actives have a fitted effect of over 35% in size
Procedure, shortened: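 CHO cells stably expressing human CHRM1, seeded 18 h at 37 C/5% CO2, dye-loaded 1 h at 37 C, then given compound in agonist mode; intracellular calcium fluorescence read kinetically at 1 s intervals. Fifteen concentrations, three independent runs.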

[14] = cAMP Responsive Elements (CRE) small molecule agonists, cell-based qHTS assay (AID 1963590)
Procedure, shortened: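 CRE-bla HEK 293T cells in DMEM with 10% dialyzed FBS, NEAA, pyruvate and 25 mM HEPES were plated 18 h at 37 C/5% CO2, then exposed to compounds in DMSO for 3 h before LiveBLAzer B/G FRET substrate addition.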

[15] = cAMP Responsive Elements (CRE) small molecule antagonists, cell-based qHTS assay (AID 1963591; active means well fitted inhibition curve with a large enough effect in the signal ratio in the repeat runs, not every such curve was filed as active; the % refers to the signal ratio)
Procedure, shortened: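 CRE-bla HEK293T cells were plated 18 h at 37 °C/5% CO2, pinned with compound in DMSO, then stimulated with NKH477 at 0.25 uM final for 3 h. LiveBLAzer B/G FRET substrate was added and plates incubated 2 h at room temperature.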

[16] = target: Beta-2 adrenergic receptor (Homo sapiens) (UniProt P07550); experiment: Adrenergic beta2 receptor (ADRB2) small molecule antagonists, cell-based qHTS assay (AID 1963592); further: nearly all actives have a fitted effect of over 50% in size; further: potency means the concentration at half of the fitted maximal effect; on activity change, negative = inhibition: series mostly up to about 92 µM
Procedure, shortened: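 Cells (CHO, stable ADRB2 overexpression) incubated 18-20hr at 37C; compounds added from DMSO; agonist mix (1nM isoproterenol, 100uM IBMX, 25uM Ro-20-1724) added; 0.5hr RT; d2-cAMP and anti-cAMP-cryptate added; 1hr RT; 665/615 nm read.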

[17] = target: Beta-2 adrenergic receptor (Homo sapiens) (UniProt P07550); experiment: Adrenergic beta2 receptor (ADRB2) small molecule agonists, cell-based qHTS assay (AID 1963593);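 further: CHO cells stably overexpressing human ADRB2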
Procedure, shortened: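 CHO cells stably over-expressing ADRB2 were plated overnight at 37C, then dosed with compounds plus a stimulation mix containing 100uM IBMX and 25uM Ro-20-1724 for 0.5hr at room temperature. cAMP was measured by HTRF competition, 1hr.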

[18] = target: D(2) dopamine receptor (Homo sapiens) (UniProt P14416); experiment: Dopamine D2 receptor (DRD2) small molecule agonists, cell-based qHTS assay (AID 1963594); further: nearly all actives have a fitted effect of over 35% in size
Procedure, shortened: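 HEK293 cells stably expressing DRD2 were cultured 24 h at 37 C, then given Ro20-1724 (0.1 mM final) and compounds for 10 min at room temperature. NKH477 (200nM) was then added for 30 min. cAMP was read by HTRF.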

[19] = target: D(2) dopamine receptor (Homo sapiens) (UniProt P14416); experiment: Dopamine D2 receptor (DRD2) small molecule antagonists, cell-based qHTS assay (AID 1963595; active means well fitted inhibition curve with a large enough effect in the signal ratio in the repeat runs, with a control signal flat; the % refers to the signal ratio; further: potency means the concentration at half of the fitted maximal effect)
Procedure, shortened: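 Stable D2 receptor HEK293 line, 24 h after seeding. Compound preincubated 10 min, then quinpirole (12 nM) with forskolin analogue NKH477 (200 nM), 30 min, room temperature. Detection by time-resolved FRET of cAMP.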

[20] = target: 5-hydroxytryptamine receptor 2A (Homo sapiens) (UniProt P28223); experiment: 5-hydroxytryptamine receptor 2A (HTR2A) small molecule agonists, cell-based qHTS assay (AID 1963587); further: nearly all actives have a fitted effect of over 30% in size
Procedure, shortened: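 HTR2A-CHO cells, plated 18 h at 37 C/5% CO2, dye-loaded 1 h at 37 C; compounds in DMSO added by pin tool (agonist mode). Intracellular calcium flux read as kinetic fluorescence on FDSS over 2 min at 1 s intervals.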
On the % scale 0 is the no-effect control and ±100 the full control effect.

Sequence of KiSS-1 receptor (Homo sapiens) (Q969F8 whole entry, looked up): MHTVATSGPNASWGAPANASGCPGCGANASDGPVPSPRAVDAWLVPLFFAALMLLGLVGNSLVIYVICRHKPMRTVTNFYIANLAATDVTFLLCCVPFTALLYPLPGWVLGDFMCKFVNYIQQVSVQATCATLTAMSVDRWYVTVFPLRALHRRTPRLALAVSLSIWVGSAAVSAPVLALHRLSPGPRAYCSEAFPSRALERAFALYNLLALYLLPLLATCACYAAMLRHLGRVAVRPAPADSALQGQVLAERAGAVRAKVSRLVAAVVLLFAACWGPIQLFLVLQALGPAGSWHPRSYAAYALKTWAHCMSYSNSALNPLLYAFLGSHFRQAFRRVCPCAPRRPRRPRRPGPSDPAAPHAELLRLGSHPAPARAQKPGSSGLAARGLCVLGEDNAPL
Sequence of Beta-2 adrenergic receptor (Homo sapiens) (P07550 whole entry, looked up): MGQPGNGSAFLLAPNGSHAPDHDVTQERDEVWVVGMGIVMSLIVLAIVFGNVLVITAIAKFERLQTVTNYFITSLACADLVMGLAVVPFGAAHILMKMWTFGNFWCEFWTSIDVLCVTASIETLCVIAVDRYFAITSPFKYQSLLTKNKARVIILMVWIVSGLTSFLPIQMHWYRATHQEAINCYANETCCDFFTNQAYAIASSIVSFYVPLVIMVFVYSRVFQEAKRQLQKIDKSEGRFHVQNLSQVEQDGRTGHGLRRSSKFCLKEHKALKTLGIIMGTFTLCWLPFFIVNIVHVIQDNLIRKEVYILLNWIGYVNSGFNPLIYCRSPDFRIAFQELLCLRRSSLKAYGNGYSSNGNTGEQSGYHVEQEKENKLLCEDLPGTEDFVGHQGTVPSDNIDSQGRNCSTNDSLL
Sequence of Gonadotropin-releasing hormone receptor (Homo sapiens) (P30968 whole entry, looked up): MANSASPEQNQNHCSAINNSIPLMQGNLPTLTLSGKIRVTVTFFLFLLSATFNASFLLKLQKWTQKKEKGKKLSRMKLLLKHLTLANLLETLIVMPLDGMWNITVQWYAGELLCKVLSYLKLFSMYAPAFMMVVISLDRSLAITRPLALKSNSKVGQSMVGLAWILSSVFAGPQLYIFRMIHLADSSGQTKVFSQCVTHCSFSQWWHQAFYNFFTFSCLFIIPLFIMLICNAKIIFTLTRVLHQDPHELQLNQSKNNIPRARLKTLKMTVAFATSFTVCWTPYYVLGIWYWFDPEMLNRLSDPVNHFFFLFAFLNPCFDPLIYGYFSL
Sequence of Muscarinic acetylcholine receptor M1 (Homo sapiens) (P11229 whole entry, looked up): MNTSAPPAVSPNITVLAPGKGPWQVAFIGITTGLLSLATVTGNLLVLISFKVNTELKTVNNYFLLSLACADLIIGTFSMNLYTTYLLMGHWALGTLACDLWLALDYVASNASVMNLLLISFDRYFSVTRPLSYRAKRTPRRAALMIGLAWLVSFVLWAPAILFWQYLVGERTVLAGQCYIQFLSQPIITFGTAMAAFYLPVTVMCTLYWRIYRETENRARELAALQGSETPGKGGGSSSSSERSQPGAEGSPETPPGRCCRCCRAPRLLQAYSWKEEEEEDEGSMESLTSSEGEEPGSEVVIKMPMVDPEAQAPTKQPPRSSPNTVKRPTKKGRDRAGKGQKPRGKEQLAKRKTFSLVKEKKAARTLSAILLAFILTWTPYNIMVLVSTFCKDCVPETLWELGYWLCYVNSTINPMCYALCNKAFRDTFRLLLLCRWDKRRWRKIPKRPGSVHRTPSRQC
Sequence of 5-hydroxytryptamine receptor 2A (Homo sapiens) (P28223 whole entry, looked up): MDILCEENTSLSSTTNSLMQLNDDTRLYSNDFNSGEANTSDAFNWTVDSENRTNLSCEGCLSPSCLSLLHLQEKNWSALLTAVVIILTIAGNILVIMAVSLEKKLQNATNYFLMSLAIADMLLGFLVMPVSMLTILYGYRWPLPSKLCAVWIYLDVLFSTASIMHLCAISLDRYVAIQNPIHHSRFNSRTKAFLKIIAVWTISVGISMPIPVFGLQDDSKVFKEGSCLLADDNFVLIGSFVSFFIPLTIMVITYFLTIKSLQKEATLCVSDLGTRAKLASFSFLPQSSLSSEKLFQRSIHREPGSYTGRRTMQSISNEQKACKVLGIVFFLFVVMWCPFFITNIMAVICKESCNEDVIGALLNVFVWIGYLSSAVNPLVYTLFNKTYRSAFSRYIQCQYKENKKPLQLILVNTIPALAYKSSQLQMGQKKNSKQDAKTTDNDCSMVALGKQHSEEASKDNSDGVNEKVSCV
Sequence of D(2) dopamine receptor (Homo sapiens) (P14416 whole entry, looked up): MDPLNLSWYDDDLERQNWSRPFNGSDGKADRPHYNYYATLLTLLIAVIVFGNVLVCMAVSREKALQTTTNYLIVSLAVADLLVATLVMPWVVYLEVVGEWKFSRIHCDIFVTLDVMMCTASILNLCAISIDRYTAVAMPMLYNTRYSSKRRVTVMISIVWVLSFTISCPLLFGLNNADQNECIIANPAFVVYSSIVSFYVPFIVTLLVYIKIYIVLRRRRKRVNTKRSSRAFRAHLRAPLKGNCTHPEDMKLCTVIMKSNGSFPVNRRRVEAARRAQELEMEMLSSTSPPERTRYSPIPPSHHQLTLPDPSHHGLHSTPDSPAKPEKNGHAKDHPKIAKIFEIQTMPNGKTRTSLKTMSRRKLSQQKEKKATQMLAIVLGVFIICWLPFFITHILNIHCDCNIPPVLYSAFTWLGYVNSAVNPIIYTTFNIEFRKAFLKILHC

CCCCCCCCCCCC(=O)OCC
inactive: Potency [1] | Potency [2] | Potency [3] | Potency [4] | Potency [5] | Potency [6] | Potency [7] | Potency [8] | Potency [9] | Potency [10] | Potency [11] | Potency [12] | Potency [13] | Potency [14] | Potency [15] | Potency [16] | Potency [17] | Potency [18] | Potency [19]

O=C(O)Cn1cnnn1
inactive: Potency [1] | Potency [2] | Potency [3] | Potency [4] | Potency [5] | Potency [6] | Potency [7] | Potency [8] | Potency [9] | Potency [11] | Potency [20] | Potency [12] | Potency [13] | Potency [14] | Potency [15] | Potency [16] | Potency [17] | Potency [18] | Potency [19]

Cc1ccccc1C(=O)Nc1ccc(C(=O)N2CCCC(O)c3cc(Cl)ccc32)c(C)c1 (centres undefined)
inactive: Potency [1] | Potency [2] | Potency [3] | Potency [4] | Potency [5] | Potency [6] | Potency [7] | Potency [8] | Potency [9] | Potency [10] | Potency [20] | Potency [12] | Potency [13] | Potency [14] | Potency [15] | Potency [16] | Potency [18] | Potency [19]

Cn1ccc2cc3c(cc21)CCN3C(=O)Nc1cccnc1
inactive: activity change, negative = cytotoxicity [1] 3.31% [at 19 µM] | activity, positive = activation [2] 26.3% [at 19 µM] | activity change [3] -0.165% [at 11.8 µM, hits give high values] | activation [4] -2.7% [at 15.8 µM] | activation [5] 0.454% [at 11.8 µM] | activation [6] -2.12% [at 13.6 µM] | activity change, negative = cytotoxicity [7] -7.75% [at 13.5 µM] | activity change, negative = cytotoxicity [8] -3.54% [at 13.5 µM] | activity change, negative = cytotoxicity [9] -10.9% [at 13.5 µM] | activation [10] -0.168% [at 13.5 µM] | activation [20] -6.77% [at 15.9 µM] | activity, negative = inhibition [12] 8.54% [at 12.6 µM] | activation [13] -0.375% [at 15.8 µM] | activation [14] 13.1% [at 19 µM] | activity change, negative = inhibition [15] 0.0268% [at 18.9 µM] | activity change, negative = inhibition [16] 0.687% [at 19 µM] | activation [17] -9.02% [at 19 µM] | activation [18] 16.6% [at 19 µM] | activity change, negative = inhibition [19] -0.697% [at 18.9 µM]

CC(=O)OC/C=C(/C)CCC=C(C)C
inactive: Potency [1] | Potency [2] | Potency [3] | Potency [4] | Potency [5] | Potency [6] | Potency [7] | Potency [8] | Potency [9] | Potency [10] | Potency [11] | Potency [12] | Potency [13] | Potency [14] | Potency [15] | Potency [16] | Potency [17] | Potency [18] | Potency [19]

CN1CCN(c2ccccc2/C=C2\SCCN(c3ccc(Cl)c(Cl)c3)C2=O)CC1
active: Potency [1] 43.3 µM | Potency [8] 45.8 µM | Potency [12] 7.48 µM | Potency [16] 0.77 µM | Potency [19] 54.5 µM
inactive: Potency [2] | Potency [3] | Potency [4] | Potency [5] | Potency [6] | Potency [7] | Potency [9] | Potency [10] | Potency [11] | Potency [13] | Potency [14] | Potency [15]

C=C(C)C(=O)OCCOC1CC2CC1C1C=CCC21 (centres undefined)
inactive: Potency [1] | Potency [2] | Potency [3] | Potency [4] | Potency [5] | Potency [6] | Potency [7] | Potency [8] | Potency [9] | Potency [10] | Potency [20] | Potency [12] | Potency [13] | Potency [14] | Potency [16] | Potency [17] | Potency [18] | Potency [19]
